Hit rate of the full screen: of about 360,000 compounds, about 7,300 (2%) were called active. No stated cut-off is given here; in the data, active means inhibition above about 50%; inactive means the rest. For the sample, actives were picked, then their nearest neighbours and some compounds at random.
test: blockers of TWEAK-induced Fn14 reporter activity – luciferase reporter cells, uHTS, primary screen (AID 1159606); conditions: TWEAK-stimulated Fn14 reporter cells, luciferase luminescence, 8 h; at 10 µM; active compounds read high

SMILES	inhibition
Cc1ccnc(N2C(=O)c3ccc([N+](=O)[O-])cc3C2=O)c1	5.4% (inactive)
CC1CC(C)CN(S(=O)(=O)c2ccc(C(=O)NN3CCOCC3)cc2)C1 (stereo not drawn)	15.8% (inactive)
CCc1ccc2oc(-c3ccc(N)cc3)nc2c1	60.2% (active)
COc1ccc(C(=O)Nc2cc(S(=O)(=O)N3CCCC3)ccc2Cl)cc1	-16% (inactive)
CC(=O)c1c(C)n([O-])c2ccccc2[n+]1=O	-13.5% (inactive)
Cc1ccc(-c2cc(N)on2)cc1	-5.28% (inactive)
N#Cc1cccc(NC(=O)COC(=O)c2ccccc2C(=O)c2ccc(Cl)c([N+](=O)[O-])c2)c1	99.5% (active)
CC(=O)Nc1ccc(NC(=O)C(C)OC(=O)c2ccccc2C(=O)c2ccc(Cl)c([N+](=O)[O-])c2)cc1 (stereo not drawn)	95.7% (active)
CC(Oc1ccc(F)cc1)C(=O)Nc1ccccc1C(=O)NC1CC1 (stereo not drawn)	8.99% (inactive)
COC(=O)c1ccc2c(c1)S(=O)(=O)NC2C (stereo not drawn)	-6.18% (inactive)
CC(C)C[C@@H]1Cc2[nH][nH]c(=O)c2[C@H](CCc2ccccc2)O1	17% (inactive)
O=C1NC(c2ccncc2)Nc2sc3c(c21)CCCC3 (stereo not drawn)	-14.9% (inactive)
COc1ccc2oc(N)nc2c1	-11.6% (inactive)
O=C(Cn1c(NCCO)nc2ccccc21)c1ccc(Cl)cc1Cl	22.5% (inactive)
COc1nc(OC)nc(N(C)CCO)n1	5.06% (inactive)
Cc1nnc(SC(C(=O)Nc2cc(Cl)cc(Cl)c2)c2ccccc2)[nH]c1=O (stereo not drawn)	-1.44% (inactive)
Cc1cc(Br)ccc1NC(=O)c1cnc(N2CCN(c3ccccn3)CC2)c2ccccc12	80.5% (active)
CCOC(=O)c1c(C)[nH]c(C)c1S(=O)(=O)NCCCc1ccco1	-7.27% (inactive)
COC(=O)[C@@]1(Sc2ccc(C)cc2)CC(=O)N(c2cccc(SC)c2)[C@@H]1c1ccccc1	69.9% (active)
O=C(O)c1cc(S(=O)(=O)N(Cc2ccccc2)c2cccc(C(F)(F)F)c2)ccc1Cl	9.03% (inactive)

SMILES	inhibition
Cc1ccc(-c2cc(=O)[nH]c(NCc3ccccc3)n2)cc1	9.23% (inactive)
CC1CCCCC1NC(=O)COc1ccc(C#N)cc1 (stereo not drawn)	2.53% (inactive)
O=C(O)c1ccccc1CSc1nc2ccccc2s1	53.1% (active)
CC1(C)CC(=O)C=C(c2ccc(COC(=O)c3cc(F)cc(F)c3)cc2)C1=O	-6.91% (inactive)
N#Cc1cccc(NC(=O)c2cc(C3CCCCN3C(=O)CCc3ccccc3)on2)c1 (stereo not drawn)	26.1% (inactive)
CCC(c1nnnn1-c1ccc2c(c1)OCCO2)N1CCN(c2ccc(C(F)(F)F)cn2)CC1 (stereo not drawn)	30.4% (inactive)
CCN(CCn1cccn1)C(=O)CC1C(=O)NCCN1Cc1cccc(OC)c1OC (stereo not drawn)	68.3% (active)
N#Cc1ccc(C(=O)Nc2nc(-c3cccs3)c(C(=O)C(F)(F)F)s2)cc1	58.4% (active)
Cc1n[nH]c(=O)c2c(NC(=O)COC(=O)c3ncc(Cl)c(Cl)c3Cl)oc(C)c12	-5.62% (inactive)
Cc1ccc(S(=O)(=O)CCC(=O)OCC(=O)N(C)Cc2ccccc2)cc1	4.76% (inactive)
O=C(NCc1cccnc1)c1cc(C2CCCN(C(=O)CCCc3ccccc3)C2)on1 (stereo not drawn)	0.68% (inactive)
Cc1nccn1CCC1CCCCN1C(=O)CCc1nnc(-c2ccsc2)o1 (stereo not drawn)	-14.9% (inactive)
OC[C@@H]1CN(Cc2ccc(-c3ccccc3)cc2)C[C@H](n2cnc3c(NC4CCCC4)ncnc32)O1	69.7% (active)
Nc1nnnn1/N=C/c1cc([N+](=O)[O-])ccc1O	-1.63% (inactive)
CNC(=O)C(NC(=O)c1ccccc1)=C(C)C	4.65% (inactive)
COc1ccc(C(=O)NC(C)CCc2ccccc2)c(OC)c1 (stereo not drawn)	-8.93% (inactive)
Cc1nc(N2CCN(c3ccccn3)CC2)c2c(C)c(C(=O)Nc3ccc(F)cc3)sc2n1	18.8% (inactive)
Cc1cc(C)nc(S/C=C/C(=O)c2ccccc2)n1	93.2% (active)
Cc1nc(CNS(=O)(=O)c2ccc(Oc3ccccc3)cc2)cs1	23.5% (inactive)
COc1ccc(-n2ncc3c(N4CCc5ccccc54)ncnc32)cc1	-15.6% (inactive)

SMILES	inhibition
COc1cc(NC(=S)N2CCCC(C)C2)c(OC)cc1Cl (stereo not drawn)	12.8% (inactive)
Cc1cccc(NC(=S)NCc2ccc3[nH]c4c(c3c2)CCCC4)c1	70.9% (active)
CC(=O)c1ccc(S(=O)(=O)N(C)CCCC(=O)N(C)Cc2ccccc2F)cc1	13.5% (inactive)
COc1ccc(-c2c(C)cc3oc(=O)cc(-c4ccccc4)c3c2C)cc1OC	-10.1% (inactive)
COC(=O)c1cc2n(n1)CCCNC2=O	-0.66% (inactive)
Cc1cc(N/C=C\C(=O)c2ccc(Cl)c(Cl)c2)no1	-21% (inactive)
COc1ccc(CCNC(=O)COC(=O)Cc2cccc(F)c2)cc1	-0.83% (inactive)
CC(C)c1ccccc1OCC(O)CN(CC(O)COc1cccc2ccccc12)C(C)C (stereo not drawn)	-15% (inactive)
COC(=O)[C@]12CCCCC=C1N(Cc1cccc3ccccc13)C(=O)[C@H](CC(=O)N1CCOCC1)C2	-1.32% (inactive)
Cn1nnc2cc(C(=O)NCCC3=CCCCC3)ccc21	51.2% (active)
CN1CCN(c2ccc([N+](=O)[O-])c(Sc3nc4ccccc4[nH]3)c2)CC1	17% (inactive)
O=C(OCC(=O)N1CCCCCC1)c1ccc(Br)c(S(=O)(=O)N2CCOCC2)c1	-3.85% (inactive)
CCOc1ccc(Nc2nc(Cl)nc(N3CCN(c4ccc(OC)cc4)CC3)n2)cc1	1.18% (inactive)
COc1ccc(OC)c(/C(C)=N\NC(=O)c2cc3cc(Cl)ccc3n2C)c1	5.37% (inactive)
CCOc1ccc(N/C=C/C(=O)c2ccccc2)cc1	70.8% (active)
CCC(C(=O)OC)n1cnc2scc(-c3ccc(C)cc3)c2c1=O (stereo not drawn)	0.23% (inactive)
N#CC1=C(N)OC2=C(C(=O)CCC2)C1C1CC=CCC1 (stereo not drawn)	24.8% (inactive)
S=c1[nH]nc(-c2ccco2)n1/N=C/c1ccc(Br)s1	-5.12% (inactive)
